Source: PubChem BioAssay
MsrA act: bovine MsrA enzyme activators, primary screen, biochemical, absorbance, HTS | Methionine sulfoxide reductase A (Bos taurus) | purified bovine MsrA, absorbance read-out | activation, % at 10.6 µM | actives 0.3% (n = 360,000) | AID 602163, 2012; in the data active = activation above about 7.5%;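 note: 0% = vehicle and 100% = reference activator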
rCAG RNA binder: binders of r(CAG) RNA repeats, primary screen, biochemical, fluorescence | r(CAG) RNA repeat, TO-PRO-1 dye displacement fluorescence | inhibition, % at 3 µM | actives 1.3% (n = 370,000);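 active = inhibition above the plate cutoff, the mean of all test compounds on that plate plus 3 SD, cut at about 35% in these data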;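 note: 0% = DMSO alone and 100% = 100 µM mitoxantrone as full dye displacement; higher means more dye released from RNA so lower well fluorescence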
NadD inh: inhibitors of S. aureus NadD, primary screen, biochemical, colorimetric, uHTS; Nicotinate-nucleotide adenylyltransferase NadD (Staphylococcus aureus N315); purified NadD enzyme, colorimetric absorbance read-out; inhibition, % at 20 µM; actives 0.78% (n = 360,000); AID 602399, 2012; in the data active = inhibition above about 26%
MsrA inh: bovine MsrA enzyme inhibitors, primary screen, biochemical, absorbance, HTS | Methionine sulfoxide reductase A (Bos taurus) | purified bovine MsrA, absorbance read-out | inhibition, % at 15.5 µM | actives 0.75% (n = 360,000); in the data active = inhibition above about 4.5%;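 note: 0% = vehicle wells with enzyme and 100% = reference inhibitor wells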
rCAG binder conf: small molecules binding CAG repeat RNA – biochemical, fluorescence, confirmation. shares compounds with rCAG RNA binder. inhibition, % at 3 µM. r(CAG) RNA repeat, TO-PRO-1 dye displacement fluorescence. AID 652065, 2013. actives 70% (n = 4,300);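 active = inhibition above a per-plate cutoff, the mean inhibition of sample wells plus 3 SD, cut at about 35% in these data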;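 note: loss of TO-PRO-1 fluorescence as compound displaces dye from 1x1 AA loop RNA; 0% = DMSO only wells and 100% = 100 µM mitoxantrone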
dCAG dye counter: displacement of TO-PRO-1 from CAG DNA duplex, counter-screen for rCAG RNA repeat binder project, biochemical, fluorescence, TO-PRO-1 dye, d(CAG) DNA oligo. actives 94% (n = 4,300). inhibition, % at 3 µM. shares compounds with rCAG RNA binder. d(CAG) DNA oligo TO-PRO-1 dye displacement;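 active = inhibition above its plate's cutoff, the mean test-well inhibition plus 3 SD, cut at about 4.8% in these data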;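 note: 0% = DNA dye mix with DMSO and 100% = 100 µM mitoxantrone; hits displace the dye from DNA and so lower well fluorescence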
dCAG dye DR: inhibitors of DNA CAG/GTC TO-PRO-1 complex, dose response, counter-screen for rCAG RNA repeat binder project, biochemical, fluorescence, TO-PRO-1 dye; DNA CAG/GTC duplex TO-PRO-1 dye displacement fluorescence; shares compounds with rCAG RNA binder; IC50, µM; actives 20% (n = 250); in the data active = IC50 below about 10 µM
* = called active by the depositor; i = inactive; / = not tested or not shown. Hits are enriched below; roughly 2.7% of the tested compounds scored in any of these assays.

SMILES	MsrA act	rCAG RNA binder	NadD inh	MsrA inh	rCAG binder conf	dCAG dye counter	others
COc1ccc(/C=N\NC(=O)c2ccc([N+](=O)[O-])c(C)c2)cc1COc1ccccc1C(N)=O	-6	14	19	3	/	/
COC(=O)[C@H](NCc1ccc(OC)c(B(O)O)c1)C(C)C	-4	1	-1	0	/	/
N#C/C(C(=O)Nc1ccc(Cl)cc1)=C(/S)Nc1ccccc1	-4	56*	20	4	71*	24*	dCAG dye DR=i
O=C1C(c2cc(=O)c3ccccc3[nH]2)=C(O)c2ccccc21	-8	63*	-3	3	36*	8.5*
COc1ccc(CNC(=O)C2CCN(S(=O)(=O)c3ccc4nc5c(c(C(=O)O)c4c3)CCCC5)CC2)cc1	0	19	6	-1	/	/
CS(=O)(=O)c1ccc2nc(NC(=O)c3ccc(NS(=O)(=O)c4ccc(F)c(F)c4)cc3)sc2c1	-6	36*	-3	1	66*	27*
Cc1cccc(N=C2NC(=O)/C(=C/c3cccn3C)S2)c1	-2	4	-9	-1	/	/
CCCNC(=O)c1cc(C2CCCN(C(=O)C3CCCCC3)C2)on1 (stereo unspecified)	-3	-1	-5	0	/	/
C=C1c2nc3ccccc3n2C=C(c2ccc(C)cc2)N1c1ccccc1	-8	6	11	2	/	/
COc1cc2c(cc1OC)C(c1cc3cccc(C)c3[nH]c1=O)N(C(=O)c1ccco1)CC2 (stereo unspecified)	-3	1	4	0	/	/
C/C(=N/Nc1ccc(C(=O)O)cc1)c1ccc2c(c1)Nc1ccccc1S2	-4	45*	10	0	81*	41*
Nc1[nH]c2cc([N+](=O)[O-])ccc2c1-c1ccccn1	-2	41*	0	1	18	19*
Cc1cccc(Cc2cnc(N3C(=N)SC(c4ccccc4)C3=O)s2)c1 (stereo unspecified)	-2	40*	16	1	53*	18*
CC(c1ccccc1)N1C(=O)c2ccc(C(=O)Nc3ccccc3C(=O)O)cc2C1=O (stereo unspecified)	-6	81*	-3	2	87*	70*
Cc1cc(C(F)(F)F)c2c(C)nn(CCc3nn[nH]n3)c2n1	-1	3	-1	0	/	/
Nc1ccccc1C(=O)NN=Cc1cccnc1	-4	2	3	1	/	/
CCOc1ccc(CCNC(=O)Cn2ccc3ccccc3c2=O)cc1OCC	-11	-3	-1	1	/	/
NC(=S)N/N=C/c1c[nH]c2ccc(OCc3ccccc3)cc12	-2	/	-8	/	/	/
CC(C)=CCc1c2c(c3occ(-c4ccc(O)cc4)c(=O)c3c1O)C=CC(C)(C)O2	-3	36*	4	1	31	13*
CC(NC(=O)c1ccncc1)c1ccccc1 (stereo unspecified)	-7	0	-2	0	/	/
O=C(CN(C(=O)OCC1c2ccccc2-c2ccccc21)[C@@H](Cc1ccccc1)C(=O)O)OCc1ccc(C(=O)NCc2ccccc2)cc1	/	61*	/	/	70*	27*	dCAG dye DR=>30
CCn1cc(/C=C(\NC(=O)c2cc(OC)c(OC)c(OC)c2)C(=O)NCCCN2CCOCC2)c2ccccc21	-2	-6	-5	2	/	/
c1ccc(CN=C2NN=C(c3ccccc3)CS2)cc1	-4	8	9	0	/	/
Cc1ccc(N(CC(=O)NC2CCCC2)C(=O)CNC(=O)c2cccs2)cc1C	-10	-8	-5	3	/	/
O=C(O)c1ccccc1-c1ccccc1C(=O)Nc1cccc(-c2nc3ccccc3o2)c1	-3	65*	1	1	60*	22*
COc1ccc(-n2c(COc3ccc(C)cc3)nnc2SCC(=O)Nc2ccc(S(=O)(=O)Nc3cc(C)nc(C)n3)cc2)cc1	/	51*	/	/	44*	14*
